# Source: PubChem BioAssay
# An excerpt weighted towards active compounds, which were near 27% of everything screened.
# CYP2C19 inh: human CYP2C19 inhibition. P33261. CYP2C19 Supersomes, luciferin-H EGE luminescence, 30 min. inhibition, % at 5 µM. 96,000 tested, 21% active. AID 778;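 active = CYP2C19 inhibition above a set limit at 5 µM in the primary screen, cut at about 50% in these data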;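 note: plate controls were negative control wells for no effect and 2.5 mM tranylcypromine positive control for full effect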
# Target sequence (P33261 whole entry, looked up): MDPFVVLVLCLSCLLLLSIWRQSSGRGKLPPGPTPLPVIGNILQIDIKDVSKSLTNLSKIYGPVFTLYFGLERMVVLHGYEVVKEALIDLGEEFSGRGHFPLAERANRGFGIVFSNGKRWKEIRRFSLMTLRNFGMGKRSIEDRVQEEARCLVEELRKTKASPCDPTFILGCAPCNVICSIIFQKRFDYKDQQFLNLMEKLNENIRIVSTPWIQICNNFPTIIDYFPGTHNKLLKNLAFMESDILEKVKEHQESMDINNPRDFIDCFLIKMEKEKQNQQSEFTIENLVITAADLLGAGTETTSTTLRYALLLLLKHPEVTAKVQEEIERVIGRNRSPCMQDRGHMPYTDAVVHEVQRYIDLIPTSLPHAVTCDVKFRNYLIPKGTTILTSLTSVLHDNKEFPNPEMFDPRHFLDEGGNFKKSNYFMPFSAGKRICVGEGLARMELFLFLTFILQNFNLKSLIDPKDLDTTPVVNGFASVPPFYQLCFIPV
# CYP2C9 inhib: human CYP2C9 inhibition; 96,000 tested, 20% active; P11712; AID 777; inhibition, % at 5 µM; CYP2C9 Supersomes, luciferin-H conversion, luminescence;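 active = blocking of liver enzyme CYP2C9 beyond about 50% at 5 µM, limit read from the data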
# Cav3 T inh: human Cav3.2 channel inhibition, primary screen | O95180 | Cav3.2-expressing cells, Fluo-4 calcium fluorescence FDSS; stronger effect = lower value | B-score at 10 µM | 100,000 tested, 4% active | AID 449739;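 active = single-dose well whose peak fluorescence ratio is a statistical outlier from its plate by either plate-standardised score or position-corrected B-score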
# CYP2C9 act: CYP2C9 (human) activation; P11712; recombinant CYP2C9, luciferin-H conversion, luminescence; stronger effect = higher value; factor 1 = untreated enzyme, 0 = blocked; activation factor at 5 µM; 96,000 tested, 1.4% active;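 active = activation factor of 2 or more for CYP2C9 at a 5 µM dose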;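 note: 0 = sulfaphenazole-blocked wells and 1 = vehicle-only wells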
# CYP2C19 act: cytochrome P450 2C19 (human) activation; 96,000 tested, under 10 active; recombinant CYP2C19, luciferin-H EGE luminescence; stronger effect = higher value; 0 = fully inhibited enzyme, 1 = untreated enzyme; activation factor at 5 µM; P33261; AID 1025;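 active = activation factor of at least 2 at 5 µM in the primary screen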;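 note: 0 = wells with 2.5 mM tranylcypromine and 1 = vehicle-only wells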
# * = called active by the depositor; · = not tested or not shown.
SMILES,CYP2C19 inh,CYP2C9 inhib,Cav3 T inh,CYP2C9 act,CYP2C19 act
COc1ccccc1-n1c(=O)c2c3c(sc2n2c(SC)nnc12)CCC3,·,·,2.2,·,·
Cc1cccc(C(=O)NC(NCc2ccco2)C(Cl)(Cl)Cl)c1 (stereo unspecified),32,58*,-1.8,0.4,0.7
CC(C)C(=O)Nc1ccccc1N1CCN(S(C)(=O)=O)CC1,18,6,0.086,0.9,0.8
CS(=O)(=O)N(CC(=O)N1CCN(c2ccccc2F)CC1)c1cc(C(F)(F)F)ccc1Cl,29,-76,-2.3,1.8,0.7
COC(=O)CC(NC(=O)c1ccco1)c1ccc(C(C)C)cc1 (stereo unspecified),30,23,-0.79,0.8,0.7
O=c1[nH]c2ccc(Cl)cc2c(-c2ccccc2)c1SC(=S)N1CCCCC1,-8,52*,0.2,0.5,1.1
CCOc1ccc2c(c1)sc(=NC(=O)C1CC1)n2C,13,7,-1.5,0.9,0.9
Cc1ccc(OC(=O)Cn2c(C(F)(F)F)nc3ccccc32)cc1,12,16,-0.56,0.8,0.9
CCn1c(SCC(=O)c2cc(OC)ccc2OC)nnc1C(C)C,99*,41,0.82,0.6,0
Cc1ccc(NC(=O)c2c(C(F)(F)F)nn(C)c2SCc2ccc(Cl)cc2)cc1C,65*,100*,-4,0,0.4
Cc1ccc(Cl)cc1NC(=O)Cn1cc2c(n1)CCCC2,22,20,-1.4,0.8,0.8
N=c1c(C(=O)NCc2ccco2)cc2c(=O)n3ccccc3nc2n1Cc1ccc(Cl)cc1,39,64*,-2.1,0.4,0.6
S=C(c1ccc2c(c1)OCO2)N1CCCCCC1,99*,55*,0.63,0.5,0
COC(=O)C1=C(N)n2c(s/c(=C\c3cccnc3)c2=O)=C(C(=O)OC)C1c1cccnc1 (stereo unspecified),70*,50,1.8,0.5,0.3
O=C(Nc1ccc(N2CCN(C(=O)c3ccc(Cl)cc3)CC2)cc1)c1cccnc1,17,10,0.59,0.9,0.8
COc1ccc(Cl)cc1NC(=S)NCCc1c[nH]c2ccccc12,92*,-130,-2.9,2.3*,0.1
C/C(=N/Oc1nc(C)cc(C)n1)c1ccc(F)cc1,15,4,0.58,1,0.9
CC1(C)CC(=O)C2=C(C1)N(Cc1ccco1)C(=O)C2(NC(=O)c1ccc(Cl)cc1Cl)C(F)(F)F (stereo unspecified),83*,7,-0.11,0.9,0.2
CC(=O)c1ccc(OCCCC(=O)OCc2nnc(-c3ccc(Cl)cc3)o2)cc1,36,-101,-1.2,2*,0.6
Cc1csc2nc(CNS(=O)(=O)c3ccc4c(c3)OCCO4)cn12,64*,-14,-2.3,1.1,0.4
O=C(c1cc2nc(-c3ccco3)cc(C(F)(F)F)n2n1)N1CCN(c2ccc(F)cc2)CC1,81*,64*,-0.47,0.4,0.2
COc1cccc(OC)c1C(=O)N1CCN(c2c(Cc3ccccc3)c(C)nc3ncnn23)CC1,2,39,1.5,0.6,1
COc1ccc(N2CCN(c3nc4ccccc4nc3NS(=O)(=O)c3ccccc3)CC2)cc1,53*,98*,-4.2*,0,0.5
O=C(NCCN1CCOCC1)C1CCC(=O)N1C1CCCCC1 (stereo unspecified),5,2,-1.3,1,1
CCOc1ccc(OCC)c(NC(=O)C2CCCN(S(=O)(=O)c3cnc[nH]3)C2)c1 (stereo unspecified),44,79*,0.34,0.2,0.6
SMILES,CYP2C19 inh,CYP2C9 inhib,Cav3 T inh,CYP2C9 act,CYP2C19 act
Cc1ccc(S(=O)(=O)N2CCN(C(=O)C3Cc4ccccc4CN3C(=O)c3ccco3)CC2)cc1 (stereo unspecified),15,12,2.7,0.9,0.8
Brc1[nH]nc2ccccc12,10,-12,0.79,1.1,0.9
CC1(c2ccc3noc(-c4ccc(F)cc4)c3c2)OCCO1,69*,14,-0.7,0.9,0.3
CC(C)NC(=O)CSc1nc(Cc2cccs2)nc2ccccc12,50,33,0.37,0.7,0.5
CCCCn1c(=O)n(CC(=O)Nc2c(CC)cccc2CC)c(=O)c2c1nc(CO)n2CCC,-5,22,-0.2,0.8,1.1
CN(C(=O)c1ccc(Cl)c(S(=O)(=O)N2CCOCC2)c1)c1ccccc1C(=O)O,-8,7,1.4,0.9,1.1
CC[C@@H](C(=O)n1nc(C)cc1C)[C@H](NS(=O)(=O)c1ccc(C)cc1)c1ccccc1,47,-3,0.046,1,0.5
NC(=O)CN1CCN(C(=O)NC2CCCCC2)CC1,-15,-17,-1.9,1.2,1.2
CCCCn1nc(CC(=O)O)c2ccccc2c1=O,69*,3,-0.33,1,0.3
CCOC(=O)COc1c(OC)cc(Cl)cc1C1Nc2ccccc2C(=O)N1c1ccccc1 (stereo unspecified),95*,98*,-2.3,0,0
Cc1ccc(N(C(=O)c2ccc3c(c2)OCO3)C2C=CS(=O)(=O)C2)cc1 (stereo unspecified),44,22,-0.42,0.8,0.6
CC(=O)NCCn1c(SCC(=O)NCCC2=CCCCC2)nc2ccccc2c1=O,31,20,1,0.8,0.7
CCCNC(=O)c1cnc(Sc2ncc(C(F)(F)F)cc2Cl)n1C,24,71*,0.61,0.3,0.8
CCCOC(=O)c1ccc(NS(=O)(=O)c2cccs2)cc1,-14,100*,-5*,0,1.1
CC(C)C(NS(=O)(=O)c1cccc2nsnc12)C(=O)N1CCc2ccccc2C1 (stereo unspecified),24,41,1.7,0.6,0.8
Cc1ccccc1OCc1nnc2n1CC(C)S2 (stereo unspecified),6,14,0.24,0.9,0.9
CCOC(=O)CSc1nc2cc(C(=O)NCc3ccco3)ccc2c(=O)n1C1CCCCC1,20,51*,-2.1,0.5,0.8
COC(=O)Nc1ccc2c(c1)N(C(=O)CCN1CCN3CCCC3C1)c1ccccc1S2 (stereo unspecified),-3,10,0.63,0.9,1
CN1CCN(C(=O)c2cc3nc(-c4ccc(F)cc4)cc(C(F)(F)F)n3n2)CC1,-18,-20,0.32,1.2,1.2
CCOC(=O)CCc1c(C)c2ccc(OCC(=O)N(CC)CC)c(C)c2oc1=O,34,51*,0.7,0.5,0.7
COC(=O)c1ccccc1NC(=O)CSc1nc2ccccc2c(=O)[nH]1,28,59*,0.29,0.4,0.7
CCc1ccccc1N(C(=O)c1cccs1)C1C=CS(=O)(=O)C1 (stereo unspecified),71*,14,0.81,0.9,0.3
Cc1cc(CSc2ccccc2)ccc1NC(=O)c1ccc(Cl)c([N+](=O)[O-])c1,-21,-24,0.015,1.2,1.2
COCCn1c(SCC(=O)Nc2ccc(Cl)c(S(=O)(=O)N(C)C)c2)nc2ccccc21,27,87*,-6.2*,0.1,0.7
COc1ccc(C)cc1-n1nnnc1SCc1csc(C)n1,99*,73*,0.85,0.3,0
N#Cc1nc(COc2cccc(Cl)c2)oc1NCc1ccncc1,100*,100*,-2.9,0,0
Nn1c(SCc2cccc(C(F)(F)F)c2)nnc1-c1ccco1,94*,-61,-0.052,1.6,0.1
COC(=O)c1c(NC(=O)CSc2nnnn2-c2ccccc2)sc2c1CCC(C)C2 (stereo unspecified),41,71*,-0.48,0.3,0.6
CC(C)C(OC(=O)c1nsc(Cl)c1Cl)C(=O)NCc1ccc2c(c1)OCO2 (stereo unspecified),43,65*,2,0.3,0.6
